Data from PubChem BioAssay AID1220 (Sanford-Burnham Center for Chemical Genomics, 2008).
Screen size: about 190,000 compounds; about 1,300 (0.68%) were called active. The list comes from a sample in which actives are over-represented; it also holds similar structures and randomly drawn compounds. Values without a mark were called inactive. Cut-off read from the data, not from the text of the source: active = inhibition above about 50%; inactive = the rest.

biological target: Mannose-6-phosphate isomerase (Homo sapiens) (UniProt P34949); assay: MPI inhibition at elevated mannose 6-phosphate – biochemical, fluorescence intensity, high mannose 6-phosphate, primary screen (AID 1220); conditions: recombinant PMI enzyme, coupled fluorescence intensity; at 20 µM; active compounds read high
Sequence (P34949 whole entry, looked up): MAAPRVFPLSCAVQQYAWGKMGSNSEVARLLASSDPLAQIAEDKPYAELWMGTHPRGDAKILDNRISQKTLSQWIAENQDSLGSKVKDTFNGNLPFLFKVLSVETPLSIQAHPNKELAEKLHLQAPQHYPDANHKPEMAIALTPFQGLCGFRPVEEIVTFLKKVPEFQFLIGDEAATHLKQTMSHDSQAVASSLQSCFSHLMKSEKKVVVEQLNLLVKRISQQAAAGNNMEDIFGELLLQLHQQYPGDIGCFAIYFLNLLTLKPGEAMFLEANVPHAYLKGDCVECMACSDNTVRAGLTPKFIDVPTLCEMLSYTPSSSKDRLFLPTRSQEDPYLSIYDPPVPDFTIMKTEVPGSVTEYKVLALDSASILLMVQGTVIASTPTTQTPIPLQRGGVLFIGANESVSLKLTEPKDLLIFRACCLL

**Q.** How did the inhibition turn out when `O=[N+]([O-])c1ccc(C[n+]2ccc(Cc3ccccc3)cc2)cc1` was run?
**A.** Its inhibition is 31.5%.

**Q.** With `COc1ccc(/C(=C\Nc2ccc(C)c(C)c2)C(C)=O)cc1OC` as the compound, how does the inhibition read?
**A.** The inhibition was 56.5% (active).

**Q.** How did the inhibition turn out when `CC(C)CC(N=Cc1c(O)c2ccccc2oc1=O)C(=O)O` (centres undefined) was run?
**A.** The inhibition was -10.2%.

**Q.** `COc1cccc(CN2CCNC(=O)C2CC(=O)NCc2cn3ccccc3n2)c1OC` (centres undefined) was tested. Which inhibition did it give?
**A.** The inhibition was 7.8%.

**Q.** With `CCCc1ccc(O)c(N=Cc2cc(Br)cc(OCC)c2O)c1` as the compound, how does the inhibition read?
**A.** The inhibition was 53.1% (active).

**Q.** With `Oc1cccc(/C=N/Nc2cc(N3CCCC3)nc(N3CCCC3)n2)c1` as the compound, how does the inhibition read?
**A.** The inhibition was 59.8% (active).

**Q.** `CN1CCN(c2ccc(Cl)cc2NC(=O)CCN2C(=O)c3ccccc3C2=O)CC1` was tested. Which inhibition did it give?
**A.** The inhibition was -10.2%.

**Q.** For `COC(=O)c1ccccc1OCCOc1ccccc1C(=O)OC`, which inhibition is on record?
**A.** The inhibition was 2.8%.

**Q.** For `Cn1c(=O)[nH]c(=O)c2[nH]c(N(Cc3ccccc3)Cc3ccccc3)nc21`, which inhibition is on record?
**A.** The inhibition was 10.1%.

**Q.** How did the inhibition turn out when `N#C/C(=C/c1ccc(N2CCOCC2)o1)c1nc2ccccc2[nH]1` was run?
**A.** The inhibition was 38.4%.

**Q.** For `CN(C(=O)COc1ccccc1)c1nnc(-c2cccnc2)s1`, which inhibition is on record?
**A.** The inhibition was -0.3%.

**Q.** How did the inhibition turn out when `CCOC(=O)c1cnc2c(C#N)c(C)nn2c1-c1ccccc1` was run?
**A.** Its inhibition is 3.5%.

**Q.** With `CCN(CC)c1ccc2c(C)c(Cl)c(=O)oc2c1` as the compound, how does the inhibition read?
**A.** Its inhibition is -1.9%.

**Q.** Which inhibition does the source give for `O=C(Cc1c(F)cccc1Cl)NC1=NCCS1` here?
**A.** Its inhibition is 9.7%.

**Q.** With `O=[N+]([O-])c1ccc(O)c(N=Cc2sc3ccccc3c2O)c1` as the compound, how does the inhibition read?
**A.** Its inhibition is 25.4%.

**Q.** `OCCn1c(CSc2nc3ccccc3n2CCO)nc2ccccc21` was tested. Which inhibition did it give?
**A.** Its inhibition is 3%.

**Q.** `COc1ccc(C(=O)/C=C/c2ccccc2)c(O)c1` was tested. Which inhibition did it give?
**A.** The inhibition was 5.8%.

**Q.** With `Cc1nc(SCC(=O)c2ccc(F)cc2)n[nH]1` as the compound, how does the inhibition read?
**A.** Its inhibition is 12.9%.

**Q.** `O=CN1CCN(C(C(=O)NC2CCCCC2)c2cc3c(cc2[N+](=O)[O-])OCO3)CC1` (centres undefined) was tested. Which inhibition did it give?
**A.** The inhibition was 58.3% (active).

**Q.** How did the inhibition turn out when `CCSc1nc(C(F)(F)F)cc(=O)n1-c1ccccc1` was run?
**A.** The inhibition was -9.6%.

**Q.** `COc1cc(C(=O)O/N=C2\CCCc3c2ccc(OC)c3[N+](=O)[O-])cc(OC)c1OC` was tested. Which inhibition did it give?
**A.** Its inhibition is 13.8%.

**Q.** For `COc1cc2nc3c4ccccc4n(CC#N)c3nc2cc1OC`, which inhibition is on record?
**A.** Its inhibition is -0.4%.

**Q.** For `Nc1nonc1N1CCCCC1`, which inhibition is on record?
**A.** Its inhibition is 13.1%.

**Q.** Which inhibition does the source give for `Cc1[nH][nH]c(=O)c1C(c1ccc(-c2ccc(Cl)c(Cl)c2)o1)c1c(C)[nH][nH]c1=O` here?
**A.** The inhibition was -45.1%.

**Q.** For `CCOc1cc(N2CCOCC2)c(OCC)cc1NC(=O)C1CCCC1`, which inhibition is on record?
**A.** The inhibition was -1%.

**Q.** Which inhibition does the source give for `COCc1ccc(CN2CCc3c([nH]c4ccccc34)C2CC(C)C)o1` (centres undefined) here?
**A.** Its inhibition is 52% (active).

**Q.** Which inhibition does the source give for `COc1ccc(-n2c3nc4ccccc4nc3c3c(=N)oc(C)nc32)cc1` here?
**A.** The inhibition was 55.9% (active).

**Q.** For `CCOc1ccccc1NS(=O)(=O)c1cn(C)nc1C`, which inhibition is on record?
**A.** The inhibition was -10.4%.

**Q.** `CCOc1cc(NC(=S)NCC2CCCO2)c(OCC)cc1NC(=O)c1ccc(F)cc1` (centres undefined) was tested. Which inhibition did it give?
**A.** The inhibition was 54.9% (active).
